# Data published in article PMC8769072, “Proteome‐scale mapping of binding sites in the unstructured regions of the human proteome” (Molecular Systems Biology, 2022).
# B1: TBP, P20226 (peptide)
# chain: NNSLPPYAQGLASPQG
# B2: ARID2, Q68CP9 (peptide)
# chain: HPPTYVQNVVPQNTPM
# B3: TMEM52, Q8NDY8 (peptide)
# chain: EPPPSYDEAVKMAKPR
# B4: SIPA1, Q96FS4 (peptide)
# chain: PQNRTSAYSLEHADLG
# B5: ANKRD17, O75179 (peptide)
# chain: PSAMLPIYPAIDIDAQ
# B6: ALKBH5, Q6P6C2 (peptide)
# chain: SVLPPSYASDRLSGNN
# B7: SVEP1, Q4LDE5 (peptide)
# chain: SARSGYVIQGSSDLIA
# B8: NHSL1, Q5SYE7 (peptide)
# chain: SPVFPPPPPEALIPFA
# B9: TMEM52, Q8NDY8 (peptide)
# chain: SMAPPAYSLYTPEPPP
# B10: NDFIP2, Q9NV92 (peptide)
# chain: TEVYGEFYPVPPPYSV
# B11: ZNF783, Q6ZMS7 (peptide)
# chain: LPPYPEHLTSPLSPAQ
# B12: CHMP1B, Q7LBR1 (peptide)
# chain: NQAVNFLRMSARVDAV
# B13: NLGN1, Q8N2Q7 (peptide)
# chain: HEVVLRTAAPPDYTLA
# B14: AR, P10275 (peptide)
# chain: DFTAPDVWYPGGMVSR
# B15: GAB1, Q13480 (peptide)
# chain: SSATLPPPYQLINVPP
# B16: MAGEB18, Q96M61 (peptide)
# chain: EYQQVPNSDPPRYEFL
# B17: MFSD6, Q6ZSS7 (peptide)
# chain: DGKGAKPPEYRNYQIV
# B18: ZC3H4, Q9UPT8 (peptide)
# chain: ARTVLWNPEDLIPLPI
# B19: STPG3, Q8N7X2 (peptide)
# chain: TGTPQESLPTYTQTLR
# B20: TMEM59L, Q9UK28 (peptide)
# chain: LYPPPSHAAEDSLPPY
# B21: WBP1, Q96G27 (peptide)
# chain: PPAYEDVVHRPGTPPP
# B22: NDFIP2, Q9NV92 (peptide)
# chain: ASSAPALETDSSPPPY
# B23: EHMT1, Q9H9B1 (peptide)
# chain: SARVNPQDGTNTLTRI
# B24: RRAD, P55042 (peptide)
# chain: WEQDGGRWLPGHAMAM
# B25: PDZRN4, Q6ZMN7 (peptide)
# chain: SARSTPLTVDRSPDSS
# B26: SPATA5, Q8NB90 (peptide)
# chain: IPTSRSTPYKPIDDRI
# B27: TPSG1, Q9NRR2 (peptide)
# chain: YTREGEPLPPPYSLRE
# B28: XIRP2, A4UGR9 (peptide)
# chain: EFPPPPPDVLQTSVDV
# B29: SMAD1, Q15797 (peptide)
# chain: ADTPPPAYLPPEDPMT
# B30: TMEM158, Q8WZ71 (peptide)
# chain: AAATAGAPTALPAYPA
# B31: DVL2, O14641 (peptide)
# chain: APHPYSPQPPPYHELS
# Sequence of YAP1 169-207, P46937 (P46937 169-207): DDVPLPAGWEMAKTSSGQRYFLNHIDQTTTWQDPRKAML
# Sequence of VASP 1-114, P50552 (P50552 1-114): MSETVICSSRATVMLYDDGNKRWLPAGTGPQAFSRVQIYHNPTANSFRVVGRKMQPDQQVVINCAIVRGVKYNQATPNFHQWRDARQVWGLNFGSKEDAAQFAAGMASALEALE
binder,measurement,setting,value
B1,selected by phage display,"YAP1 169-207, P46937",confidence 3 (active)
B2,selected by phage display,"YAP1 169-207, P46937",confidence 2 (active)
B3,selected by phage display,"YAP1 169-207, P46937",confidence 3 (active)
B4,selected by phage display,"WDR5 21-334, P61964",confidence 2 (active)
B5,selected by phage display,"YAP1 169-207, P46937",confidence 2 (active)
B6,selected by phage display,"YAP1 169-207, P46937",confidence 2 (active)
B7,selected by phage display,"WDR5 21-334, P61964",confidence 2 (active)
B8,selected by phage display,"VASP 1-114, P50552",confidence 3 (active)
B9,selected by phage display,"YAP1 169-207, P46937",confidence 3 (active)
B10,selected by phage display,"YAP1 169-207, P46937",confidence 4 (active)
B11,selected by phage display,"YAP1 169-207, P46937",confidence 2 (active)
B12,selected by phage display,"WDR5 21-334, P61964",confidence 2 (active)
B13,selected by phage display,"YAP1 169-207, P46937",confidence 3 (active)
B14,selected by phage display,"WDR5 21-334, P61964",confidence 2 (active)
B15,selected by phage display,"YAP1 169-207, P46937",confidence 4 (active)
B16,selected by phage display,"YAP1 169-207, P46937",confidence 2 (active)
B17,selected by phage display,"YAP1 169-207, P46937",confidence 3 (active)
B18,selected by phage display,"WDR5 21-334, P61964",confidence 2 (active)
B19,selected by phage display,"YAP1 169-207, P46937",confidence 3 (active)
B20,selected by phage display,"YAP1 169-207, P46937",confidence 2 (active)
B21,selected by phage display,"YAP1 169-207, P46937",confidence 3 (active)
B22,selected by phage display,"YAP1 169-207, P46937",confidence 2 (active)
B23,selected by phage display,"WDR5 21-334, P61964",confidence 2 (active)
B24,selected by phage display,"WDR5 21-334, P61964",confidence 2 (active)
B25,selected by phage display,"WDR5 21-334, P61964",confidence 2 (active)
B26,selected by phage display,"WDR5 21-334, P61964",confidence 2 (active)
B27,selected by phage display,"YAP1 169-207, P46937",confidence 3 (active)
B28,selected by phage display,"VASP 1-114, P50552",confidence 4 (active)
B29,selected by phage display,"YAP1 169-207, P46937",confidence 2 (active)
B30,selected by phage display,"YAP1 169-207, P46937",confidence 2 (active)
B31,selected by phage display,"YAP1 169-207, P46937",confidence 3 (active)
